ATXN viability: Viability Counterscreen for Primary qHTS for Inhibitors of ATXN expression; Potency, µM (highest dose often 56.7 µM), actives largely listed as cytotoxic; 400,000 compounds, 0.49% hits; S2 cells (HEK-293 line with an ATXN2-luciferase reporter) viability, CellTiter-Fluor protease fluorescence, 24 h; AID 651635, 2014; further: potency means the concentration at half of the fitted maximal effect; nearly all actives have a fitted effect of over 40% in size
HepG2 viability: qHTS for Inhibitors of TGF-b: Cytotox Counterscreen | Potency, µM (doses to about 46.1 µM), inactives show at the top dose activity change, negative = cytotoxicity, most hits filed as cytotoxic | HepG2 CAGA-GFP viability, ATP luminescence, 18 h | 410,000 compounds, 0.76% hits | AID 588856, 2011; further: potency means the concentration at half of the fitted maximal effect
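CellTiter-Glo luminescence gave cytotoxicity after 18 hours at 37 degrees C. The cells were HepG2 CAGA-GFP in 1% FBS DMEM, stimulated with 500 pg/mL TGF-beta after compound addition. %Activity was normalised to no-cell wells (complete cell-killing) and DMSO (no toxicity), and curves were fitted and classified.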
ATXN2 expr inh: Primary qHTS for Inhibitors of ATXN expression; 360,000 compounds, 0.72% hits; HEK-293 ATXN2-luciferase reporter, luminescence, 24 h; Potency, µM (series often up to 57 µM), for inactives: at the top dose activity change, negative = inhibition, usual class: inhibitors; further: potency means the concentration at half of the fitted maximal effect; on the % scale 0 is the no-effect control and ±100 the full control effect; nearly all actives have a fitted effect of over 55% in size
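qHTS (up to 57 uM final) was run with 24 h compound exposure of reporter cells at 37 °C. Each well was multiplexed: SteadyGlo luminescence measured ATXN2-luciferase expression after a fluorogenic Gly-Phe-AFC viability readout (25 uM final).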
IL1B secr inh: qHTS for Inhibitors of Inflammasome Signaling: IL-1-beta AlphaLISA Primary Screen. THP-1 LPS/ATP IL-1B secretion, AlphaLISA, 16 h; hits give low values. activity change, % at 57.5 µM. 360,000 compounds, 4.7% hits. AID 743279, 2014; in the data active means activity change below about -50%; inconclusive means mostly about -30% to -49%; further: on the % scale 0 is the no-effect control and ±100 the full control effect
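THP-1 cells pretreated 1 hr with compounds (up to 57.5 uM final), then stimulated with LPS (250 ng/mL final) plus ATP (1.25 mM final); secreted IL-1B measured by AlphaLISA after 16 hr, decreased signal indicating inhibition.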
TGFb SMAD3 inh: qHTS for Inhibitors of TGF-b | HepG2 CAGA-GFP TGF-b/SMAD3 reporter, GFP fluorescence, 18 h; TGF-beta stimulated, 500 pg/mL final | Potency, µM (top dose mostly 46.1 µM), without a hit: at the highest dose activity, negative = inhibition, actives largely listed as inhibitors | 410,000 compounds, 1.2% hits; further: potency means the concentration at half of the fitted maximal effect; on the % scale 0 is the no-effect control and ±100 the full control effect; nearly all actives have a fitted effect of over 65% in size
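TGF-beta reporter screen: HEPG2 CAGA-GFP, 1% FBS, 500 pg/mL TGF-beta final, 18 h; per-cell GFP summed per well; curves fitted and categorized by class.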
* hit, by the source's call; i = inactive; ? = inconclusive; / = not tested or not shown; ! = not confirmed by another sample; [ ] = remark or other dose. A selection: hits, their analogues and other compounds. The true share with any hit is near 5.7%. Unless noted, the call rests on the fitted dose curve; in most records, active means well fitted curve in the direction sought with a large enough effect; inconclusive means small, poorly fitted or top-dose-only effect, or another doubt; inactive means no such curve, though single readings can be large; an effect the other way counts as inactive or inconclusive.

SMILES | ATXN viability | HepG2 viability | ATXN2 expr inh | IL1B secr inh | TGFb SMAD3 inh
Cc1cc(OCCn2nc(C(=O)O)c3ccccc3c2=O)ccc1C(C)C | i | -12% | -12% | 22 | 1%
COc1cc2c3nnc(-c4ccccc4)c-3cn(Cc3ccccc3F)c2cc1OC | / | -62% | -19%[11.3 µM] | -115* | 44%
Cc1ccc(O)c(-c2cc(C(=O)Nc3ccc(S(=O)(=O)N4CC(C)OC(C)C4)cc3)[nH]n2)c1 (stereo not drawn) | i | -32% | -18% | -74* | 0%
O=C(OCC(=O)N1CCCC1)c1ccc(Cl)c([N+](=O)[O-])c1 | i | -4% | -3% | -57* | -3%
Cc1ccc(N(C(=O)CCl)C(C(=O)NC2CCCCC2)c2cccnc2)cc1C (stereo not drawn) | 2.8µM* | -26% | 3.2µM* | -100* | ?
CCC1CCCCN1C(=O)CSc1nc(-c2ccc(OC)cc2)cc(C(F)(F)F)n1 (stereo not drawn) | ? | -34% | ? | / | ?
CCc1ncn(CCc2ccccc2OC)c1C(C)C | i | / | -3% | 40 | /
CCOc1ccc(-n2nc3ccc(NC(=O)Cc4ccccc4)cc3n2)cc1 | 14µM* | -93% | ? | / | ?
CC1CCN(c2nc3ccc(C(=O)O)cc3s2)CC1 | i | 5% | 2.2µM* | 11 | -4%
CCN(CC)S(=O)(=O)c1ccc2c(c1)c(=O)c(C(=O)NCc1ccccc1OC)cn2C | i | -5% | 3% | / | -4%
COc1cc2c(cc1OC)C(c1ccccc1C)CC(=O)N2 (stereo not drawn) | ? | -26% | 9% | 33 | -9%
N#Cc1cc2c(nc1SCC(O)CS(=O)(=O)Cc1ccc(Cl)cc1)CCCC2 (stereo not drawn) | ? | -16% | ? | -61* | ?
CCc1ccc2c(c1)C1(NN=C(c3ccc(C)cc3)S1)C(=O)N2 (stereo not drawn) | ? | -95% | ? | -100* | 16µM*
c1cc2c3c(cccc3c1)-c1cnccc1-2 | i | 1% | -22% | -66* | 0%
O=[N+]([O-])c1cccc(-c2cn3nc(-c4ccccc4)c(-c4ccccc4)nc3n2)c1 | i | 4% | / | 0 | 2%
CC(C)(C)n1ncc2c(=O)n(Cc3cccc(-c4cccs4)c3)cnc21 | / | -17% | / | / | ?
Cc1c(C(=O)N(Cc2ccc(N(C)C)cc2)CC2CCCO2)oc2ccc(Cl)cc12 (stereo not drawn) | / | -22% | / | / | ?
O=C(NCc1cccnc1)/C(=C/c1ccc(-c2cccc(Cl)c2)o1)S(=O)(=O)c1ccccc1 | i | -19% | ? | -106* | ?
CSc1c(C#N)c(N)nc2sc(C(=O)c3ccccc3)c(N)c12 | i | 22% | 0% | -73* | 27%
CCSc1ncc(Cl)c(C(=O)Nc2ccc(S(=O)(=O)Nc3nccc(C)n3)cc2)n1 | i | -23% | -14% | / | -12%
c1ccc(CSc2ncnc3c2ncn3C2CCCCO2)cc1 (stereo not drawn) | i | -16% | 24% | -50* | -17%
CCOC(=O)c1[nH]c(C)c(CCC(=O)Nc2ccc(C(C)=O)cc2)c1C | i | 3% | 6% | / | 8%
Cc1c(C(=O)NCCc2ccncc2)cnn1-c1nccc(-c2ccccc2C(F)(F)F)n1 | i | / | / | / | /
O=[N+]([O-])c1ccc(-c2cn3nc(-c4ccccc4)c(-c4ccccc4)nc3n2)cc1 | / | -29% | -34% | / | -15%
CCOc1cc(/C=C2\CN(CC)C/C(=C\c3ccc(O)c(OCC)c3)C2=O)ccc1O | ? | 8.9µM* | ? | -104* | 5.6µM*
SMILES | ATXN viability | HepG2 viability | ATXN2 expr inh | IL1B secr inh | TGFb SMAD3 inh
CCCSc1nc(-c2ccccc2)[nH]c1S(=O)(=O)c1ccc(C)cc1 | ? | -38% | 0% | / | ?
Cc1cc(C)c(C(=O)/C=C/c2cccs2)c(=O)[nH]1 | i | -13% | -9% | -73* | -2%
COc1ccc(NC(=O)/C=C2\SC(=O)NC2=O)cc1 | i | -21% | 30% | -51* | -6%
CCCCc1ccc(-n2nc3ccc(NC(=O)c4cc5ccccc5o4)cc3n2)cc1 | 22µM* | -98% | ? | / | ?
O=C(Nc1ccc(CN2CCOCC2)cc1)c1cc2ccccn2n1 | i | -31% | 22µM* | 28 | -11%
Cc1cc(=O)c2cc(C(=O)Nc3ccc(C)c(C)c3)ccc2[nH]1 | i | 11% | -7% | / | 1%
CSc1ccc(/C=C2\C=Cc3ccccc32)cc1 | / | 1% | / | / | 4%
Cc1cccc(N=N/C(=C\O)C(=O)c2cccs2)c1 | ? | -22% | ? | -67* | ?
C=CC[C@@H](CC(=O)N(CCO)Cc1ccccc1)C(=O)N[C@@H](C)COC(=O)[C@@H](CC=C)Cc1ccc(F)cc1 | i | -15% | -13% | -3 | -22%
COc1ccc(C)cc1N/C(N)=N/c1nc(C)cc(C)n1 | i | -23% | -26% | -98* | ?
COc1ccc(C2NC(=O)NC(C)=C2C(=O)OC2CCC(C)CC2)cc1 (stereo not drawn) | ? | -17% | / | -65* | ?
COc1ccc2oc(C(=O)Nc3ccccc3N3CCOCC3)c(C)c2c1 | i | -3% | -21% | 15 | 10%
CN(C)c1ccc(-c2noc(C3CCN(S(=O)(=O)c4cccc(Cl)c4)CC3)n2)cc1 | i | -23% | -21% | -3 | -18%
CN1C(=O)C(O)(CC(=O)c2ccncc2)c2ccccc21 (stereo not drawn) | i | 4% | 3% | -53* | 0%
O=c1c2oc3ccccc3c2n(Cc2ccc(Cl)cc2)c(=O)n1Cc1ccco1 | i | -45% | -16% | / | -3%
CCN(Cc1ccccc1)C(=O)c1c(C)oc2ncn(C)c(=O)c12 | i | 1% | 11% | / | 3%
Cc1ccc(Cl)cc1N1CCN(C(=O)c2cnn(-c3ccc(Cl)cc3)c2C2CCNCC2)CC1 | / | 11µM* | 32µM* | / | ?
COC(=O)c1ccc(NC(=O)CSc2nc(=O)[nH]c3c2CCCC3)cc1 | / | 0% | / | / | 4%
O=[N+]([O-])c1ccccc1-c1cc(-c2ccccc2O)n[nH]1 | i | -16% | 102% | -74* | ?
CN(C)c1ccc(/C=C/c2ccc3cc(N(C)C)ccc3n2)cc1 | / | -44% | / | / | -7%
CCCCc1nn2c(=O)cc(COC(=O)CNC(=O)c3ccccc3C)nc2s1 | i | 0% | 13% | / | -4%
O=C(/C=C/c1ccccc1)NC(=S)Nc1ccccc1O | i | -2% | 43% | -63* | 12%
Cc1ccc(/C=[N+](\[O-])c2ccc(N(C)C)cc2)c2nsnc12 | ? | 14µM* | ? | -99* | 7.9µM*
CCc1ccc(N2CCn3c2nc2c3c(=O)n(C/C=C/c3ccccc3)c(=O)n2C)cc1 | / | 0% | / | / | -11%

Assay outcomes from PubChem BioAssay.
